Only some compounds are listed: those with a hit (about 1.7% of all), similar ones and a draw of the others.
Peg3 imprint – genomic imprint erasure induction | Potency, µM (highest dose often 60.7 µM), without a hit: at the highest dose activity change, positive = activation, hits mostly activators | mouse ES Peg3-LacZ reporter, beta-gal luminescence, 40 h | hit rate 0.02% among 110,000
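Imprint erasure is scored as LacZ activity from the silenced maternal Peg3 allele in feeder-free female ES cells cultured 40 h with LIF. Luminescence is normalized to in-plate negative controls and fitted to the Hill equation.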
p53ts 39C tox – p53ts cell cytotoxicity, nonpermissive temperature. H1299-p53A138V viability at 39C, ATP luminescence, 24 h. AID 902. Potency, µM (titrated, usually from 46.1 µM), for inactives: at the highest dose activity change, negative = cell killing, actives largely listed as cytotoxic. hit rate 1.5% among 130,000; note: % is set by controls: 0 for no effect and ±100 for the full control effect; nearly all actives have a fitted effect of over 55% in size
p53ts 32C kill – p53ts cell cytotoxicity, permissive temperature; H1299-p53A138V at 32C, ATP luminescence viability, 24 h; Potency, µM (doses to about 46.1 µM), without a hit: top-dose activity change, negative = cytotoxicity, hits mostly cytotoxic; hit rate 0.93% among 130,000;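 note: 0% = DMSO and -100% = full killing by reference compound; nearly all actives have a fitted effect of over 55% in size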
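Cells: H1299 p53ts (A138V), 600/well, pre-incubated 16–30 h at 37C. Cpd up to 46 uM, 24 h, 32C. Readout: ATPlite luminescence, 20 min RT. Normalization: DMSO vs tamoxifen 100 uM. AC50 by Hill equation.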
IkB sig inh – suppresses IkB signaling in ABC-DLBCL reporter cells; AID 445; Potency, µM (series often up to 57.1 µM), without a hit: at the highest dose IkBa stabilization activation; hit rate 0.04% among 110,000; ABC-DLBCL IkBa-CBG/CBR dual luciferase ratio, 4 h; response scale: scaled: untreated 0%, proteasome inhibitor 100%; active = well fitted curve in the direction sought with a large enough effect in the signal ratio, not every such curve was filed as active; inconclusive = small, poorly fitted or top-dose-only effect, or a change in a side signal; the % refers to the signal ratio;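 note: the direction sought is a rising ratio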
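Luminescence ratio of IκBα-fused green versus native red beetle luciferase in OCI-Ly3 cells, 4 h post-doxycycline with compound; red signal alone, scaled from basal (0%) to zero light (-100%), flagged nonspecific or cytotoxic effects.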
Numbers without * were called inactive; ? = inconclusive; · = not tested or not shown; ! = repeats disagree; [ ] = remark or other dose. Unless noted, calls come from the whole dose curve; as a rule, active = well fitted curve in the direction sought with a large enough effect; inconclusive = small, poorly fitted or top-dose-only effect, or another doubt; inactive = no such curve, though single readings can be large; an effect the other way counts as inactive or inconclusive. Potency is the fitted concentration of half-maximal effect.

SMILES	Peg3 imprint	p53ts 39C tox	p53ts 32C kill	IkB sig inh
COc1cc(CNC(=O)CCCCCCC(C)C)ccc1O	-33%	-19%	-9%	0%[11.4 µM]
COc1ccc(/C=C/C(=O)c2ccc(C)s2)cc1	-5%	21%	32µM*	·
O=C(Nc1onc2c1CCCC2)c1ccccc1	-48%[10.9 µM]	?	?	-1%
COc1ccc(-c2cc(C(F)(F)F)nc(S(=O)(=O)CCC(=O)N3CCOCC3)n2)cc1	-1%	?	5µM*	-3%
CSc1nc(N)c2ncn([C@@H]3O[C@@H](COP(=O)(O)OP(=O)(O)OP(=O)(O)O)[C@@H](O)[C@H]3O)c2n1	·	10%	8%	-3%
CCc1ccccc1NC(=O)CN1C(=O)c2ccccc2Sc2ncccc21	-10%[10.9 µM]	15%	5%	-2%
COc1ccc(OC)c2sc(N3CCN(C(=O)C(C)(C)C)CC3)nc12	-8%[10.9 µM]	7.9µM*	16µM*	-2%
CCCn1c(SCc2nc(-c3cc(OC)ccc3OC)no2)nnc1-c1ccc(Cl)cc1	-9%[10.9 µM]	1%	6%	?
O=C(Nc1cccc(NC(=O)c2cccs2)c1)c1ccco1	-21%	-1%	-2%	14%
CCCCN(C)CCNC(=O)C1CCN(c2nc3ccc(CC)cc3s2)CC1	-9%[10.9 µM]	16µM*	10µM*	?
COC(=O)c1ccc(C(NC(=O)OCc2ccccc2)/C(F)=C/[C@@H](C)C(=O)NCc2ccc(-c3ccccc3)cc2)cc1 (some centres undefined)	-14%	-3%	-2%	·
O=S(=O)(c1cccc(Cl)c1)n1c(/C=C/c2ccccc2Cl)nc2ccccc21	-84%[10.9 µM]	1µM*	1.3µM*	6%
COc1cc(C2C(=O)N(C3CCC(C)CC3)CC(=O)N2CCc2ccc(Cl)cc2)ccc1OC(C)C (centres undefined)	-9%[10.9 µM]	-11%	0%	0%
CCOc1ccc(-c2cc(C(=O)NCCc3ccc(Cl)cc3)c3ccccc3n2)cc1	-17%[10.9 µM]	?	-27%	1%
NC[C@H](O)C1CCCCCCC1	·	-16%	?	-2%
O=C(Nc1cccc(-c2cn3ccsc3n2)c1)c1ccccc1	2%	16µM*	?	?
O=C(NCCN1CCCCC1)c1ccc(Cn2c(SCc3ccc(F)cc3)nc3cccnc32)cc1	-10%[10.9 µM]	7.9µM*	7.9µM*	?
CC1=C(c2ccc(C)c(C)c2)S(=O)(=O)N=C1N1CCC(C(=O)NCc2ccc(N(C)C)cc2)CC1	-20%[10.9 µM]	-24%	-2%	?
CC(C)COc1ccc(C(=O)Nc2onc3c2CCCC3)cc1	-27%[10.9 µM]	16µM*	?	-2%
C[C@@H](C(=O)O)c1ccc(C[C@@H]2CCCC2=O)cc1	·	13%	14%	?
Clc1ccccc1C(c1ccccc1)(c1ccccc1)n1ccnc1	-21%	25µM*!	35%[20.6 µM]	3%[25.6 µM]
COc1cccc(NC(=O)Cn2c(=O)n(CC(=O)NCc3ccc(C)cc3)c(=O)c3sccc32)c1	-3%[10.9 µM]	?	?	5%
CCOC(=O)C1CCN(c2nc3c(S(=O)(=O)c4ccc(C)c(C)c4)nnn3c3ccc(Cl)cc23)CC1	-13%[10.9 µM]	6%	16%	0%
CN1C[C@H](C(=O)N[C@]2(C)O[C@@]3(O)[C@H]4CCCN4C(=O)[C@@H](Cc4ccccc4)N3C2=O)C[C@H]2c3cccc4[nH]cc(c34)C[C@@H]21	·	·	·	1%[11.4 µM]
O=C(/C=C/Nc1cccc(O)c1)c1ccccc1	-81%	7.9µM*	4µM*	?
SMILES	Peg3 imprint	p53ts 39C tox	p53ts 32C kill	IkB sig inh
Clc1ccccc1-c1nccc(-n2ccnc2)n1	-5%	0%	-2%	-2%[11.4 µM]
Cc1ccc(C)c(Nc2cc(C(=O)NCCCN(C)C3CCCCC3)c3ccccc3n2)c1	-12%[10.9 µM]	?	-9%	?
CCC(C)S(=O)(=O)c1oc(-c2ccc(F)cc2)nc1S(=O)(=O)c1ccc(F)cc1 (centres undefined)	-39%[10.9 µM]	3.2µM*	4µM*	?
CCC(Sc1nnc2c(n1)[nH]c1ccccc12)C(=O)Nc1nnc(C(C)C)s1 (centres undefined)	23%[10.9 µM]	10µM*	?	8%
Cc1ccc2oc(-c3ccco3)nc2c1	-1%	-5%	-10%	-2%
COc1ccc(/C=C/C(=O)Nc2ccc3nc4c(c(Nc5ccccc5OC)c3c2)CCCC4)cc1	-35%[10.9 µM]	-7%	-8%	?
COc1ccccc1/C=N/Nc1nncc2ccccc12	·	-8%	?	·
O=C(c1cc2ccc3cccnc3c2[nH]1)N1CCCCC1	-79%[10.9 µM]	0.63µM*	1.6µM*	?
FC(F)(F)c1cccc(Nc2c3c(nc4ccc(Cl)cc24)CCC3)c1	10%[10.9 µM]	13µM*	11µM*	?
CCCc1nn2c(=O)cc(COC(=O)c3ccccc3NC(=O)c3ccc(OCC)cc3)nc2s1	12%[10.9 µM]	10µM*	-11%	-1%
c1ccc(-c2cccc(-c3ccccn3)n2)nc1	-20%	0.79µM*	?	2%
CC(C)c1ccc(NC(=O)c2ccc3c(c2)CCN3S(=O)(=O)c2ccccc2)cc1	-21%[10.9 µM]	-24%	-6%	-2%
Cc1ccc(C)c(NS(=O)(=O)c2ccc3oc(=O)c4ncn(C)c4c3c2)c1	8%[10.9 µM]	7.9µM*	?	?
Cc1ccc(C(=O)/C=C/c2cn(CC(O)CN3CCCCCC3)c3ccccc23)cc1 (centres undefined)	?	13µM*	?	?
COC(=O)c1cccc(NC(=O)c2nsc3ccccc23)c1	-74%[10.9 µM]	6.3µM*	2.5µM*	6%
CS(=O)(=O)c1ncc(Cl)c(C(=O)N(Cc2ccc(Cl)cc2)Cc2ccco2)n1	-40%[10.9 µM]	3.2µM*	28µM*	?
Cc1cc(C(=O)Nc2sc3c(c2C#N)CCCC3)no1	-53%	13µM*	6.3µM*	0%
COc1ccccc1NC(=O)CN(C)S(=O)(=O)c1ccc2c(c1)c(=O)n(C)c(=O)n2C	11%[10.9 µM]	3%	5%	0%
Clc1ccc(-c2cn3cc(Cc4ccccc4)sc3n2)cc1	-4%[10.9 µM]	6.3µM*	?	?
COCCCN1C(=O)c2[nH]nc(-c3ccccc3O)c2C1c1ccc(OCc2ccccc2)cc1 (centres undefined)	-8%[10.9 µM]	13µM*	25%	?
COc1ccc(Nc2cc(C)c3cc(NC(=O)COc4cccc(C)c4)ccc3n2)cc1	·	·	4%	·
COc1ccc(Nc2nc(-c3cccc(Cl)c3)c3c(n2)-c2ccccc2OC3)cc1	-15%[10.9 µM]	-3%	8%	-1%
O=C(/C=C/c1cn(CC(O)CN2CCCCCC2)c2ccccc12)c1ccccc1 (centres undefined)	-11%[10.9 µM]	?	-13%	?
COc1cc(C(=O)Nc2ccccc2OCc2cc(=O)n3cc(C)sc3n2)cc(OC)c1OC	12%[10.9 µM]	22%	4%	-1%
O=C(Nc1ccc(N2CCN(C(=O)c3ccco3)CC2)c(Cl)c1)c1cc2ccccc2o1	-36%	?	13µM*	-9%
CCS(=O)(=O)Nc1cc(-c2cn3ccc(C)cc3n2)ccc1C	-11%[10.9 µM]	13µM*	?	-1%

Bioassay records from PubChem BioAssay.
